PubChem BioAssay AID1159577 (Broad Institute, 2015)
Out of some 1,300 compounds screened, about 240 (18%) were called active. Not shown: some 8% with an inconclusive outcome. Only a sample is shown. Measured potencies and affinities stand elsewhere. Unmarked numbers belong to inactive results. The rule behind the calls is not given here.

Assay: toxicity to human hepatoma HepG2 cells – cell-based, cherry-picked samples, cytotoxicity control, dose response (AID 1159577);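 note: 0% = neutral control wells and -100% = positive control wells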
Details: HepG2 cytotoxicity counterscreen, plate reader; series mostly up to 19.5 µM; activity change, negative = cytotoxicity: at the top concentration

Structure (SMILES) | activity change, negative = cytotoxicity
C[C@H]1CN([C@@H](C)CO)S(=O)(=O)c2ccc(C#Cc3ccncc3)cc2O[C@H]1CN(C)S(=O)(=O)c1ccc(F)cc1 | 3.3%
COc1cccc(NC(=O)N(C)C[C@@H]2Oc3cc(C#Cc4ccc(F)cc4)ccc3S(=O)(=O)N([C@@H](C)CO)C[C@@H]2C)c1 | -5.78%
COc1cccc(NC(=O)N(C)C[C@@H]2Oc3cc(C#Cc4ccc(F)cc4)ccc3S(=O)(=O)N([C@H](C)CO)C[C@@H]2C)c1 | 4.81%
C[C@@H]1CN([C@@H](C)CO)S(=O)(=O)c2ccc(/C=C/c3ccccc3)cc2O[C@H]1CN(C)Cc1cccnc1 | -0.832%
C[C@@H]1CN([C@@H](C)CO)S(=O)(=O)c2ccc(/C=C/c3ccccc3)cc2O[C@H]1CN(C)C(=O)C1CC1 | -1.84%
CC(C)CC#Cc1ccc2c(c1)O[C@H](CN(C)S(=O)(=O)c1ccc(F)cc1)[C@@H](C)CN([C@@H](C)CO)S2(=O)=O | -9.19%
COc1ccc(NC(=O)N(C)C[C@H]2Oc3cc(C#CCC(C)C)ccc3S(=O)(=O)N([C@H](C)CO)C[C@H]2C)cc1 | 1.72%
COc1ccccc1S(=O)(=O)N(C)C[C@@H]1Oc2cc(C#CCC(C)C)ccc2S(=O)(=O)N([C@@H](C)CO)C[C@H]1C | -3.25%
COc1ccccc1S(=O)(=O)N(C)C[C@@H]1Oc2cc(C#CCC(C)C)ccc2S(=O)(=O)N([C@@H](C)CO)C[C@@H]1C | -3.02%
CCCC(=O)N1CCC2(CC1)CN[C@@H](CO)c1[nH]c3cc(OC)ccc3c12 | 1.85%
N#C[C@@H]1[C@H](c2ccccc2C2=CCCCC2)[C@@H](CO)N1S(=O)(=O)c1ccccc1 | -8.39%
COc1ccc(C#Cc2ccc3c(c2)[C@@H]2[C@@H](CCN2C(=O)C2CC2)[C@H](CO)N3)cc1 | -15%
COCC(=O)N1CC2(C1)CN(Cc1cccc(Cl)c1)[C@@H](CO)c1[nH]c3cc(OC)ccc3c12 | 8.31%
CCC(=O)Nc1ccc2c(c1)OC[C@H](C)N(Cc1ccccn1)C[C@H](C)[C@H](OC)CN(C)C2=O | -6.77%
CN(C)CC#Cc1cccc(-c2nc(C(=O)N[C@@H]3CCN(Cc4ccccc4)C3)cc3c2[C@H](CCO)N(S(=O)C(C)(C)C)C3)c1 (stereo partly specified) | -9.7%
COc1ccc(C#Cc2ccc3c(c2)O[C@@H](CN(C)S(=O)(=O)c2ccccc2F)[C@@H](C)CN([C@@H](C)CO)S3(=O)=O)cc1 | 18.1%
COc1ccc2c3c([nH]c2c1)[C@H](CO)N(Cc1cc(F)ccc1F)CC31CCN(C(C)=O)CC1 | -5.87%
CN1C[C@H]2[C@@H](c3ccccc31)[C@H](CO)N2Cc1ccccc1F | 2.08%
COc1cccc(NC(=O)N2[C@@H](CO)[C@@H](c3ccccc3)[C@@H]2CNCC(C)C)c1 | -22.2%
C[C@H](CO)N1C[C@H](C)[C@H](CN(C)C(=O)Nc2cc(F)ccc2F)Oc2cc(/C=C/c3ccccc3)ccc2S1(=O)=O | -14.4%
Cc1ccc(-c2ccc3c(c2)O[C@@H](CN(C)Cc2cccnc2)[C@@H](C)CN([C@@H](C)CO)S3(=O)=O)cc1 | -31.1%

Structure (SMILES) | activity change, negative = cytotoxicity
C[C@@H]1CN([C@H](C)CO)S(=O)(=O)c2ccc(-c3ccncc3)cc2O[C@H]1CN(C)Cc1ccc(Oc2ccccc2)cc1 | 6.58%
C[C@H](CO)N1C[C@H](C)[C@H](CN(C)C(=O)Nc2ccc(F)cc2)Oc2cc(/C=C/c3ccccc3)ccc2S1(=O)=O | -7.91%
CCS(=O)(=O)N1CCC2(CC1)CN(Cc1ccc3c(c1)OCO3)[C@H](CO)c1[nH]c3cc(OC)ccc3c12 | 12.4%
CCC(=O)N1[C@H](CO)[C@@H](c2ccccc2-c2cccc(C)c2)[C@@H]1C#N | -26.1% [at 21 µM]
COc1ccccc1CNC(=O)C[C@H]1C[C@@H]2c3cc(NC(=O)Nc4ccc(C(F)(F)F)cc4)ccc3O[C@@H]2[C@@H](CO)O1 | -0.188%
CO[C@H]1CN(C)C(=O)c2cc(NC(=O)C3CC3)ccc2OC[C@H](C)N(Cc2cccc(F)c2)C[C@H]1C | 1.64%
O=C(c1ccccc1)N1CC[C@@H]2[C@@H](CO)Nc3ccc(-c4ccc(F)cc4)cc3[C@@H]21 | 5.88% [at 21 µM]
COc1ccc(C#Cc2ccc3c(c2)O[C@@H](CN(C)C(=O)Nc2cccc(OC)c2)[C@@H](C)CN([C@@H](C)CO)S3(=O)=O)cc1 | 17.5%
Cc1ccccc1S(=O)(=O)N1[C@H](CO)[C@@H](c2ccc(C#CC3CCCCC3)cc2)[C@@H]1C#N | 8.7%
COCC(=O)N1CC2(C1)CN(Cc1cc(F)ccc1F)[C@H](CO)c1[nH]c3cc(OC)ccc3c12 | -3.42%
CO[C@@H]1CN(C)C(=O)c2ccc(NC(=O)c3nc4ccccc4s3)cc2OC[C@H](C)N(Cc2cccnc2)C[C@@H]1C | 3.62%
CO[C@@H]1CN(C)C(=O)c2ccc(NC(=O)c3nc4ccccc4s3)cc2OC[C@H](C)N(Cc2ccncc2)C[C@@H]1C | 13.8%
CO[C@@H]1CN(C)C(=O)c2ccc(NC(=O)c3nc4ccccc4s3)cc2OC[C@@H](C)N(Cc2cccnc2)C[C@H]1C | -15.2%
CO[C@@H]1CN(C)C(=O)c2cc(NC(=O)c3nc4ccccc4s3)ccc2OC[C@@H](C)N(Cc2ccccc2)C[C@H]1C | 5.97%
CC(=O)N1CC[C@@H]2[C@@H](CO)Nc3ccc(C#Cc4ccccc4F)cc3[C@@H]21 | 12.8% [at 21 µM]
C/C=C/c1ccc([C@@H]2[C@@H](CO)N(CC3CCCC3)C23CN(S(=O)(=O)CC)C3)cc1 | -6.49%
COc1ccccc1CN1C[C@@H](C)[C@H](OC)CN(C)C(=O)c2ccc(NC(=O)Nc3ccccc3OC)cc2OC[C@H]1C | -18.3%
C[C@@H]1CN([C@H](C)CO)C(=O)c2cccc(NC(=O)CCCCCC(=O)Nc3ccccc3N)c2O[C@@H]1CN(C)S(=O)(=O)c1ccccc1 | -16.8% [at 21 µM]
Cc1ccccc1S(=O)(=O)N1[C@H](C#N)[C@@H](c2ccc(C#CC3CC3)cc2)[C@@H]1CO | -1.66%
C[C@H](CO)N1C[C@H](C)[C@@H](CN(C)C(=O)c2ccc(F)cc2)Oc2ncc(/C=C/c3ccccc3)cc2C1=O | 27.8%
